Measurements as given in PubChem BioAssay AID1851 (National Center for Advancing Translational Sciences (NCATS), 2009).
About 5,700 (36%) of roughly 16,000 compounds were called active. About 24% were inconclusive and are not listed. Calls come from the whole dose curve; as a rule, active = well fitted curve in the direction sought with a large enough effect; inconclusive = small, poorly fitted or top-dose-only effect, or effect the other way; inactive = no such curve, though single readings can be large or run the other way. This is one part of the list.

Molecular target: Cytochrome P450 1A2 (Homo sapiens) (UniProt P05177)
Assay: Cytochrome panel assay with activity outcomes
Details: recombinant CYP, pro-luciferin dealkylation, luminescence, p450-cyp1a2; series mostly up to 57.1 µM
% is set by controls: 0 for no effect and ±100 for the full control effect.

Cytochrome P450 1A2 (Homo sapiens), sequence (P05177 whole entry, looked up): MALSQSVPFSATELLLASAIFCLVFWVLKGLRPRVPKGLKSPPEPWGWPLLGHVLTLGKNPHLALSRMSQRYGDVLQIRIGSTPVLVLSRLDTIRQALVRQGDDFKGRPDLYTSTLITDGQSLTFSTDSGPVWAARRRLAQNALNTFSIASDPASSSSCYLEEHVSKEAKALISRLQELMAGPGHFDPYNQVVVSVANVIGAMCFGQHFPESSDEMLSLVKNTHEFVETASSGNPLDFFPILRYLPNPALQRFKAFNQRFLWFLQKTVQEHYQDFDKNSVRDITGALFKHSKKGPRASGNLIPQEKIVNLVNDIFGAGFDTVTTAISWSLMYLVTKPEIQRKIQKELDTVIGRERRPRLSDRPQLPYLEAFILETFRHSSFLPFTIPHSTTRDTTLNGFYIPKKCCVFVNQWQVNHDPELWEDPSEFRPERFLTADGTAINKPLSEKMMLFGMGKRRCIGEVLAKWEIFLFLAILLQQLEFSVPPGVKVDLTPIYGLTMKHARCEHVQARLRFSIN

Row | Compound | AC50 | activity, negative = inhibition
1 | O=c1ccc(NS(=O)(=O)c2ccccc2)cn1Cc1ccc(Cl)c(Cl)c1 | inactive | –
2 | COc1ccccc1NC(=O)c1nc[nH]c1C(=O)Nc1ccccc1OC | 200 nM (active) | –
3 | NC(=O)CN1CCN(c2nc(-c3ccc(F)cc3)cs2)CC1 | 2510 nM (active) | –
4 | C[C@@](N)(Cc1c[nH]c2ccccc12)C(=O)O | – | -11.5% [at 11.4 µM] (inactive)
5 | O=c1cc(-c2ccccc2)oc2cc(O)c(O)c(O)c12 | 501 nM (active) | –
6 | O=C1CC(c2ccccc2)Cc2nc(N3CCc4ccccc4C3)ncc21 (stereo unspecified) | 3550 nM (active) | –
7 | CCC(=O)Nc1ccccc1C(=O)OCC(=O)c1cccc2ccccc12 | 2510 nM (active) | –
8 | O=C(Nc1cccc(F)c1)N1CCCC2(CCN(C(=O)c3ccncc3)CC2)C1 | 12600 nM (active) | –
9 | COc1cccc(NC(=O)C2c3cc(OC)c(OC)cc3C(=O)N(C)C2c2cccnc2)c1 (stereo unspecified) | inactive | –
10 | CCOc1ccc(N2C(=O)/C(=C/c3cc(OC)c(OC)c(OC)c3)N(CC(=O)OC)C2=S)cc1 | inactive | –
11 | C=C(C)C(=O)N1CC2(CC(c3cccc(NC(=O)c4ccccc4)c3)=NO2)C[C@@H]1C(N)=O (stereo partly specified) | inactive | –
12 | Cc1ccc(C2C(C(=O)c3sc(C)nc3C)=C(O)C(=O)N2CCN2CCOCC2)o1 (stereo unspecified) | inactive | –
13 | Cc1ccc(S(=O)(=O)CCCS(=O)(=O)c2ccc(C)cc2)cc1 | inactive | –
14 | CC(C)NC(=O)N1CC2(CCN(S(=O)(=O)c3ccccc3)CC2)C1 | inactive | –
15 | Clc1ccccc1-c1nccc(-n2ccnc2)n1 | 158 nM (active) | –
16 | O=C(c1cccc(F)c1)N1CCC2(CCCN(c3ccc(-c4ccccc4)cc3)C2)CC1 | 15800 nM (active) | –
17 | C[C@@H](N=C(N)N)C(=O)O | – | -4.5% [at 11.4 µM] (inactive)
18 | Cc1cc(C(F)F)n2nc(C(=O)Nc3sc4c(c3C#N)CCC(C)C4)nc2n1 (stereo unspecified) | inactive | –
19 | CN(C)CC[C@@H](c1ccccc1)c1ccccn1 | inactive | –
20 | O=[N+]([O-])c1ccc(N2CCN(CCOc3nonc3-c3ccccc3)CC2)c(Cl)c1 | inactive | –
21 | N#Cc1ccc(-c2ccccc2)nc1SCC(=O)c1cccc(Cl)c1 | 2000 nM (active) | –
22 | O=C(COc1ccc2ccccc2c1)Nc1ccc(Cc2ccncc2)cc1 | 112 nM (active) | –
23 | Cc1cc(C)c2c(N=NN(C)C)[nH]nc2n1 | 2240 nM (active) | –
24 | CC(=O)OC[C@H]1O[C@@H](O/N=C\[C@@H](C)[C@H](OCc2ccccc2)C(C)C)[C@H](OC(C)=O)[C@@H](OC(C)=O)[C@H]1OC(C)=O | – | -8.7% [at 11.4 µM] (inactive)
25 | Cc1nc(SCC(=O)c2ccc(F)cc2)c([N+](=O)[O-])[nH]1 | 6310 nM (active) | –
26 | C/C(CCC(=O)OC[C@@H]1O[C@H](C#Cc2ccccc2)C=C[C@@H]1Oc1ccc(C)cc1)=N/OC[C@@H](O)COCc1ccco1 | – | -4.08% [at 11.4 µM] (inactive)

Row | Compound | AC50 | activity, negative = inhibition
27 | Cc1ccc(OCC(=O)NNC(=O)c2cccnc2)cc1 | inactive | –
28 | O=C(O)CC(O)C(=O)O (stereo unspecified) | inactive | –
29 | CCc1cc2c(nc1CC)CCN(CC/C(C)=N/O[C@@H](C)c1cn([C@@H]3COC[C@@H]3O)nn1)C2 | – | -1.13% [at 11.4 µM] (inactive)
30 | C[C@H]1/C=C\CC(=O)OC[C@H](C)C(=O)N2CCC[C@@H]2C(=O)OC1 | – | 7.07% [at 11.4 µM] (inactive)
31 | Cc1nn(-c2ccc(F)cc2)c(C)c1NS(=O)(=O)c1ccc2ccccc2c1 | 15800 nM (active) | –
32 | O=[N+]([O-])c1ccc2nc(-c3ccc(Cl)cc3)n(OCc3ccccc3)c2c1 | 2510 nM (active) | –
33 | CC(=O)OCC1=C(C(=O)O)N2C(=O)[C@@H](NC(=O)Cc3cccs3)[C@@H]2SC1 | inactive | –
34 | O=C(O)c1nn(-c2ccccc2)ccc1=O | inactive | –
35 | CC(=O)Nc1ccc(OC[C@@H](O)CNC(C)C)cc1 | inactive | –
36 | Cc1ccc(NC(=O)CN2CCC(NC(=O)Cc3ccccc3)CC2)cc1C | inactive | –
37 | N#C/C(=C\c1cn[nH]c1-c1ccccc1)C(=O)NC1CCCCCC1 | 11200 nM (active) | –
38 | NC(=O)NC(=O)Nc1ccccc1Cl | 4470 nM (active) | –
39 | c1cc(CNCCCN2CCOCC2)ccn1 | inactive | –
40 | CC(=O)c1ccc(-n2c(CCC(=O)O)ccc2-c2cccs2)cc1 | 14100 nM (active) | –
41 | CC(C)(C)C(=O)OCOC(=O)[C@@H]1N2C(=O)[C@@H](NC(=O)[C@H](N)c3ccccc3)[C@H]2SC1(C)C | inactive | –
42 | CCCCCCC/C=C\CCCCCCCCC(=O)O | 31600 nM (active) | –
43 | N/C(CC/C(N)=N/O)=N\O | – | -17.8% [at 11.4 µM] (inactive)
44 | CCOc1ccc(CCNC(=O)C2CCN(S(=O)(=O)CC)CC2)cc1OCC | inactive | –
45 | Cc1cc([N+](=O)[O-])c(C)c(Br)c1C | 1000 nM (active) | –
46 | COc1ccccc1-c1cc(NCc2cccc(C)c2)ncn1 | 1580 nM (active) | –
47 | O=P(O)(O)CCP(=O)(c1ccccc1)c1ccccc1 | inactive | –
48 | O=C(NCCCN1CCCC1=O)c1ccc(CNS(=O)(=O)c2ccc(F)cc2)cc1 | inactive | –
49 | Clc1ccc(COn2c(-c3ccccc3)nc3ccccc32)cc1 | 1580 nM (active) | –
50 | CCC(=O)Nc1ccc2c(c1)C(=O)c1ccccc1C2=O | 316 nM (active) | –
51 | CCOC(=O)N1CCN(C(=O)c2ccc3nc(N4CCC(C)CC4)sc3c2)CC1 | inactive | –
52 | COc1ccc2[nH]c(-c3ccccc3)c(CCNC(C)=O)c2c1 | 1260 nM (active) | –

Row | Compound | AC50 | activity, negative = inhibition
53 | COc1ccc([C@@H]2Sc3ccccc3N(CCN(C)C)C(=O)[C@@H]2OC(C)=O)cc1 | inactive | –
54 | Cc1ccc(N(C(C)C(=O)Nc2cc(Cl)ccc2Oc2ccccc2)S(C)(=O)=O)cc1 (stereo unspecified) | inactive | –
55 | N#Cc1cc(-c2ccc(Cl)cc2)cnc1Sc1ccc(F)cc1 | 112 nM (active) | –
56 | COc1ccc2cc3cc(C(=O)NCc4ccccn4)oc3nc2c1 | 1000 nM (active) | –
57 | CC(C)c1ccc(Cn2ccc3c4c(N)nc(NC5CC5)nc4ccc32)cc1 | 1580 nM (active) | –
58 | O=C(c1cc(Cl)c(=O)n(Cc2ccc(Cl)cc2)c1)N1CCOCC1 | inactive | –
59 | CCC(C)NS(=O)(=O)c1ccc(NC(=O)CCC2CCCCC2)cc1 (stereo unspecified) | inactive | –
60 | CCc1cc2c(nc1CC)CCN(CC/C(C)=N/O[C@@H](C)c1cc(-c3c(C)cc(C)cc3C)no1)C2 | – | -8.6% [at 11.4 µM] (inactive)
61 | Cc1ccc2c(c1)N(CCC(=O)NCCN1CCOCC1)C(=O)CO2 | inactive | –
62 | COc1cccc(C(=O)/C=C/c2ccc(SC)cc2)c1 | 2510 nM (active) | –
63 | CCc1nnc(NS(=O)(=O)c2ccc(N=Cc3c(C)[nH]n(-c4ccc(C)cc4)c3=O)cc2)s1 | inactive | –
64 | CCCCNC(=O)NS(=O)(=O)c1cnccc1Sc1ccc(Cl)cc1 | inactive | –
65 | Cc1ccc(OCC(=O)NNC(=O)CCc2ccccc2)cc1 | inactive | –
66 | Cn1c(SCc2nc3ccccc3n2CCO)nc2ccccc21 | 10000 nM (active) | –
67 | COc1cccc2c1C(=O)c1c(O)c3c(c(O)c1C2=O)C[C@@](O)(C(=O)CO)C[C@H]3O[C@H]1C[C@@H](N)[C@H](O)[C@@H](C)O1.[W] | – | -11.9% [at 11.4 µM] (inactive)
68 | O=S(=O)(c1ccccc1)N1CCC2(CCN(Cc3nccs3)CC2)CC1 | inactive | –
69 | CCC#CCOCC(=O)Nc1ccccc1 | 25100 nM (active) | –
70 | COc1ccc(/C(O)=C(\C#N)c2nc3ccccc3n2C)cc1OC | 5010 nM (active) | –
71 | COCCNC(=O)COc1ccc(OCCNC[C@@H](O)COc2ccccc2)cc1 | inactive | –
72 | Cn1cccc1C(=O)N1CCC[C@@]2(CCN(C(c3ccccc3)c3ccccc3)C2)C1 | 20000 nM (active) | –
73 | CCn1cc(C(=O)O)c(=O)c2cnc(N3CCNCC3)nc21 | – | -8.44% [at 25.6 µM] (inactive)
74 | NC(N)=NC(N)=Nc1c(F)c(F)c(F)c(F)c1F | – | 10.9% [at 2.29 µM] (inactive)
75 | COC(=O)CCSc1cc([N+](=O)[O-])cc2c1c(C1OCCS1)nn2-c1ccccc1 (stereo unspecified) | 28200 nM (active) | –
76 | CCN(CC(=O)NCc1cccs1)S(=O)(=O)c1ccc(C(C)C)cc1 | inactive | –
77 | Cn1c(=O)c(-c2cccc(Cl)c2)nc2cncnc21 | 501 nM (active) | –
78 | O=C(N1CCOCC1)N1CCN(c2ccccc2)CC1 | inactive | –

Row | Compound | AC50 | activity, negative = inhibition
79 | O=C(c1ccco1)N1CCC[C@@]2(CCN(C(c3ccccc3)c3ccccc3)C2)C1 | 25100 nM (active) | –
80 | O=C(O)CCc1c2ccc(=O)c(O)c-2oc2c(O)c(O)ccc12 | – | -3.96% [at 2.29 µM] (inactive)
81 | Cn1c(=O)c(-c2ccc(Cl)cc2)nc2cnc(Oc3ccccc3)nc21 | 200 nM (active) | –
82 | S=c1c2[nH]cnc2ncn1CCSc1ncnc2nc[nH]c12 | – | -16.9% [at 11.4 µM] (inactive)
83 | CCOc1nc(NCCN2CCOCC2)nc(Nc2ccc(C)cc2)n1 | inactive | –
84 | CCCc1nnc(NC(=O)CCC(=O)NCc2ccccc2OC)s1 | inactive | –
85 | Cc1ccc(SCCCn2cnc3ccccc3c2=O)cc1 | 3160 nM (active) | –
86 | Cn1c(=O)c2[nH]c(CCC(=O)O)nc2n(C)c1=O | – | -3.23% [at 11.4 µM] (inactive)
87 | O=[N+]([O-])c1ccccc1N/N=C/c1c[nH]c2ccccc12 | 5620 nM (active) | –
88 | Cc1ccc(S(=O)(=O)NC(=O)CSc2nc3ccccc3s2)cc1 | inactive | –
89 | COc1ccc(-c2ccc3c(n2)CCCN3C[C@H](O)CN2CCCc3nc(C)c(C)cc32)cc1 | – | -2.83% [at 11.4 µM] (inactive)
90 | NCCSC[C@H](N)C(=O)O | – | -0.987% [at 11.4 µM] (inactive)
91 | COCC(=O)N1CCC2(CCCN(c3cccc(-c4ccccc4)c3)C2)CC1 | 15800 nM (active) | –
92 | Cc1ccc2nc(Nc3ccccc3O)nc(-c3ccccc3)c2c1 | 1780 nM (active) | –
93 | CC(C)Oc1cccc(C(=O)NC(=S)N2CCN(c3ccc(C(F)(F)F)cc3[N+](=O)[O-])CC2)c1 | inactive | –
94 | CC(=O)Nc1c(S(=O)(=O)c2ccccc2)c2nc3ccccc3nc2n1Cc1ccccc1 | inactive | –
95 | Cc1ccc(OCC(=O)N/N=C\c2c(C)n(C)c3ccccc23)c([N+](=O)[O-])c1 | 562 nM (active) | –
96 | Cn1cccc1C(=O)N1CCC[C@@]2(CCN(c3ccncc3)C2)C1 | 12600 nM (active) | –
97 | CN(C)CCN(Cc1cccs1)c1ccccn1 | inactive | –
98 | COc1cc(O)oc1C=Nc1ccc(C(F)(F)F)cc1 | 501 nM (active) | –
99 | c1csc(CNc2ncncc2-c2ccc3c(c2)OCO3)c1 | 200 nM (active) | –
100 | COC(=O)C(C)Sc1nc2c(cnn2-c2ccc(C)cc2)c(=O)[nH]1 (stereo unspecified) | 2510 nM (active) | –
101 | COc1cccc(Nc2ncc3nc(C)c(=O)n(CCc4ccccc4)c3n2)c1 | 5010 nM (active) | –
